In all, about 330,000 compounds went through this assay and fewer than 10 were called active. The call rests on the fitted dose curve; in most records, active means well fitted activation curve with a large enough effect; inconclusive means small, poorly fitted or top-dose-only effect, or another doubt; inactive means no such curve, though single readings can be large or run the other way. Only a sample is shown. Square brackets hold non-standard residues; d marks the D form. Peptide text beside a SMILES is read from it. ξ: configuration not given here. Ac5c = NC1(C(=O)O)CCCC1; ξS = NC(CO)C(=O)O
Experiment: Activators of T cell receptors: qHTS campaign; further: % of control where 0% means no effect
Settings: primary human leukocytes, anti-CD3, IL-2 HTRF, 48 h; series mostly up to 9.22 µM; activation of IL-2 secretion: at the top concentration
Text: Normally activation of naive T cells requires two signals. 1. A signal through the T cell receptor (TCR) which provides antigen specificity to the response. 2. Signals through co-stimulatory molecules, which are necessary for proliferation, survival and cytokine production. In the absence of co-stimulatory signals T cells are not effectively activated, and may even be rendered anergic or unresponsive to subsequent signaling. This lack of costimulation has been shown in multiple model systems to be a major factor in the limited strength and effectiveness of anti-tumor T cell responses. The goal of this project is to identify small molecule compounds that will stimulate T cell activation in the presence of TCR signaling but in the absence of co-stimulatory signals, thereby allowing activation of naive T cells in the absence of co-stimulation. Identification of such compounds would have clear experimental and clinical applications in instances where desirable antigen-specific immune responses are not generated due to a lack of co-stimulation, for example in the generation of anti-tumor responses. In collaboration between the National Cancer Institute and NIH Chemical Genomics Center, a high-throughput amenable screen was developed to discover small molecules that co-stimulate and activate human T cell receptors. The screen will be carried out using a novel homogeneous time resolved fluorescence energy transfer (HTRF) assay to measure production of the cytokine IL-2 by activated T cells and will be tested against the NIH Molecular Libraries Small Molecule Repository (MLSMR). NIH Chemical Genomics Center [NCGC] NIH Molecular Libraries Probe Centers Network [MLPCN] MLPCN Grant: MH090820-01 Assay Submitter (PI): Richard Hodes, National Cancer Institute, NIH
Primary human leukocytes are incubated with a-CD3 beads and compounds for 48 hr. The amount of secreted IL-2 is then assayed with a HTRF IL-2 kit. The presence of IL-2 cytokine captures the detection reagents and brings the a-IL-2-K and a-IL-2-d2 into close proximity. Upon excitation with 320nm light, the europium cryptate is capable of transferring energy to acceptor molecules within close proximity, resulting in acceptor molecule emission at 665nm.

Activation of IL-2 secretion, inactive:
COc1ccc(S(=O)(=O)N2C[C@H]3CON(C)[C@H]3C[C@H]2c2cccc(Br)c2)cc1 0.192%
CC(C)c1cc(N=O)cc(C(C)C)c1O 0.896%
COC(=O)CC(CC(=O)OC)n1cccc1 5.57%
CCOc1ccc(/C=C(/C#N)c2nnc(N3CCOCC3)n2-c2ccccc2)cc1OC 14.1%
O=C(Cc1ccc(NC(=O)C2CCCN(C(=O)C3CCCCC3)C2)cc1)Nc1cccc(C(=O)N2CCCCC2)c1 (configuration not stated) -6.51%
Cc1[nH]c(N)nc(=S)c1CCCNc1ccccc1 -4.36%
CC(=NNC(=O)c1ccncc1)c1ccc(Cl)c(Cl)c1 0.449%
O=C(CCCCCCCC(=O)N1CCCCC1)N1CCCCC1 1.97%
NC(=O)C1(N2CCCC2)CCN(Cc2ccccc2)CC1 -0.103%
CCOc1cc(C(=O)N(Cc2ccccc2)c2ccc(C)cc2)ccc1OCC(=O)N1CCOCC1 -0.923%
CN(C(=O)c1ccc(NC(=O)Cc2cccc(NC(=O)C3CCN(C(=O)c4ccccc4)CC3)c2)cc1)C1CC1 0.0664%
COCC(=O)N(C)[C@H]1C[C@H]2c3cc(Oc4ccccc4C)ccc3CCN2C(=O)[C@H]1[C@H](C)O 8.09%
CCN(CC)S(=O)(=O)c1cccc(NC(=O)c2ccc(S(=O)(=O)N3CCCC3)cc2)c1 -28.5%
CCOC(=O)CCC(NC(=O)c1ccc(CNc2nc3cc(C(F)(F)F)ccc3nc2C(=O)OCC)cc1)C(=O)OCC (configuration not stated) -0.383%
N#CC1(Nc2ccc(-c3ccc(Cl)cc3)cc2)CCCC1 -4.8%
O=C(O)C(c1cccs1)C1(O)CCCCC1 (configuration not stated) 3.18%
COc1ccccc1NC(=O)N(O)C1(C#N)CCCCC1 -5.54%
CC(C)Cc1nnc(N)s1 -2.99%
Cn1c(N)cc(=O)n(C)c1=S 1.37%
CN1C(c2ccc(F)cc2)=CS/C1=C(/C#N)c1nnc2n1-c1ccccc1SC2 4.24%
COc1ccc2c(c1)c(=Cc1ccc(N(C)C)cc1)c1cc(-c3ccccc3)[n+](C)n12 -1.83%
O=C(Nc1cccc(Br)c1)C1CC(=O)N(C2CCCC2)C1 (configuration not stated) 7.06%
Cc1cc(OCCCC(=O)Nc2cc(S(=O)(=O)N3CCOCC3)ccc2N2CCOCC2)ccc1Cl -1.39%
Cc1cc(NC(=O)C(C)SCC(=O)Nc2cccc(S(=O)(=O)N3CCCCCC3)c2)no1 (configuration not stated) 0.672%
Oc1ccc(-c2nc3ccccc3nc2-c2ccc(O)cc2O)c(O)c1 -0.514%
CSCCC(NS(=O)(=O)c1ccc(C)cc1)C(=O)N(C)CC(=O)Nc1ccccc1Br (configuration not stated) -0.958%
CCCCN1CC(COc2ccccc2)Oc2cccc(F)c2S1(=O)=O (configuration not stated) 4.26%
CC(C)=CCc1ccc(O)c(=O)cc1C(C)C 12.1%
CC1(C)C(=O)CCC2(C)C1=CCC1C2C(=O)CC2(C)C1CCC2(O)C(=O)CO (configuration not stated) 0.234%
COC1=CC(=O)OC(C)(c2ccccc2)C1 (configuration not stated) -3.37%
O=C(NCC1CCCCC1)NCC1CCCCC1 -9.34%
Cc1ccc(NC(=O)C(C)OC(=O)C2CC3CCCC(C2)C3=O)cc1S(=O)(=O)N1CCOCC1 (configuration not stated) 6.86%
COc1ccc(CNC(=O)COC(=O)C2=Cc3ccccc3OC2)cc1 0.823%
COC1C(CO)OC(n2cnc3c(=S)nc(N)[nH]c32)C1O (configuration not stated) -2.7%
O=C(c1cccc(S(=O)(=O)N2CCCCCC2)c1)N1CCN(Cc2ccccc2)CC1 4.29%
O=C1NC(c2ccccc2)Cc2ccncc21 (configuration not stated) 1.23%
CN1CCOC1c1ccc(C2OCCN2C)cc1 (configuration not stated) 4%
CC1CCCN(C(=O)Cn2c(=O)oc3cc(S(=O)(=O)N4CCCCC4C)ccc32)C1 (configuration not stated) 1.25%
O=C(Cc1ccc(NC(=O)C2CCCN(C(=O)CCc3ccccc3)C2)cc1)Nc1ccc(C(=O)N2CCOCC2)cc1 (configuration not stated) 6.18%
CCOc1ccc(S(=O)(=O)N2CCN(C(=O)c3oc4ccccc4c3C)CC2)cc1 -1.99%
CN(C(=O)c1cccc(NC(=O)Cc2ccc(NC(=O)C3CCN(C(=O)C4CCCCC4)CC3)cc2)c1)C1CCC1 -2.83%
COc1cc2c(cc1OC)C1C(=O)c3cc(OS(C)(=O)=O)c(OC)cc3C1N(C)C2=O (configuration not stated) 18%
Nc1cc(=O)n(Cc2ccccc2)c(=O)n1Cc1ccccc1 1.08%
c1ccc(CNc2ncnc3[nH]ncc23)cc1 -0.266%
C[n+]1cccc(C(=O)O)c1 -1.15%
O=S(=O)(Cc1ccc(Cl)cc1Cl)c1ccc(Cl)cc1 -0.548%
CCOC(=O)[C@H]1[C@H]2COc3ccc(Br)cc3[C@@H]2N2C(=O)CN(C)C(=O)[C@@]12C -0.578%
O=[N+]([O-])c1cccc(C=NN=Cc2ccccc2O)c1 3.44%
O=C(Nc1ccc2ccccc2c1[N+](=O)[O-])c1ccccc1 2.49%
COc1ccc(NS(=O)(=O)c2ccc(N3CCOCC3)c(NC(=O)/C=C/C(=O)O)c2)cc1 -0.522%
Cc1nc2ccc(N)nc2nc1C 1.17%
CCOC(=O)C(CO)NC(=O)C1(NC(C)=O)CCCC1 (configuration not stated) (Ac-[Ac5c]-[ξS]-OEt) -9.89%
COc1ccc(N=C2C=CC(=O)O2)cc1 2.72%
C/C(=N\Nc1ccc(Cl)nn1)c1ccccc1O -4.92%
O=C(NNC(=O)c1ccc2ccccc2c1)c1ccc(Cl)cc1 3.64%
COC(=O)Cc1nc2c(N)nc(N)nc2[nH]c1=O 2.41%
CC(C)OC(=O)c1ccc(NCc2cc(O)ccc2O)cc1Cl -2.79%
Cc1cc([N+](=O)[O-])c(=O)[nH]c1C -6.49%
O=C(O)c1ccc(NN=CC2=C(N3CCOCC3)/C(=C/c3ccccc3)CC2)cc1 -1.53%
CCN1C[C@@H]2[C@@H]3C(=O)N(C)C(=O)[C@@H]3[C@](C)(C1=O)N2C(=O)c1ccccc1 1.71%
COc1ccc(Br)cc1/C=N/Nc1ccc(S(=O)(=O)Nc2ccccc2C(=O)O)cc1[N+](=O)[O-] -1.12%
O=C(Nc1c[nH]c(=O)[nH]c1=O)OCc1ccccc1 -1.09%
O=C(Nc1ccn(CCCNCc2ccc3[nH]ccc3c2)c(=O)n1)OCc1ccccc1 3.57%
CCCCNCCS(=O)(=O)NCc1ccccc1 -4.58%
COc1ccc2nc(N3C(=O)C(O)=C(C(=O)c4ccco4)C3c3ccco3)sc2c1 (configuration not stated) 1.73%
COc1ccc(C(CNC(=O)c2cccc(S(=O)(=O)Nc3ccc(Br)cc3)c2)N(C)C)cc1 (configuration not stated) -9.63%
CCCCC(=O)NC(c1ccc(OC)c(OC)c1)c1ccc2cccnc2c1O (configuration not stated) 3.02%
O=c1[nH]c(=S)[nH]c(O)c1/C=C1\C=Nc2ccccc21 -2.5%
O=C(O)C1C2C=CC(O2)C1C(=O)Nc1ccccn1 (configuration not stated) -9.44%
O=C(NCc1ccccc1)c1cccc(NC(=O)C2CCCCC2)c1 2.41%
O=C(NCCc1ccccc1)c1cccc(NC(=O)c2ccccc2)c1 1.8%
CCOc1ccc(CCNC(=O)COC(=O)C2CCN(S(=O)(=O)c3ccccc3)CC2)cc1OCC 3.13%
COc1ccc(-c2ccc3c(c2)[C@@H]2C[C@H](N(C)S(=O)(=O)c4ccccc4)[C@H]([C@H](C)O)C(=O)N2CC3)cc1 -1.04%
Oc1c(CN2CCOCC2)ccc(CN2CCOCC2)c1O -4.54%
COc1ccc(C2NCCCC2c2ccccc2)cc1 (configuration not stated) -1.89%
O=C(NN=Cc1ccccc1)c1ccccc1 0.412%
CCC1(C)COC(c2ccc(OC)c(OC)c2)OC1 (configuration not stated) 1.82%
Cc1ccccc1N1CCN(C(=O)c2cccnc2)CC1 5.77%
CSCCC(NC(=O)COc1ccccc1)C(=O)N1CCN(c2cccc(C(F)(F)F)c2)CC1 (configuration not stated) -6.34%
O=S1(=O)CCOC[C@H](Cc2ccccc2)N1Cc1ccccc1Br -2.37%
CC(Nc1ccc([N+](=O)[O-])cc1[N+](=O)[O-])c1ccccc1 (configuration not stated) 3.61%
NN=C(NN=Cc1ccccc1)c1ccccc1 8.09%
Cn1c(=S)sc2ccc3ccccc3c21 -8.56%
Nc1ncnc2c1cnn2C1CC(O)C(CO)O1 (configuration not stated) 5.52%
COc1ccc(CS(=O)/C(Cl)=C(/Cl)C(=O)Nc2ccc(OC)nc2)cc1 (configuration not stated) 3.3%
N=C1c2ccccc2-c2ccccc21 3.58%
C/C(=N\Nc1ccccc1)c1cccs1 -2.99%
CCCCCCCCNS(=O)(=O)CCNC1CCCCC1 -0.0999%
O=S1(=O)CSCS(=O)(=O)C1 -5.1%
Cc1ccc(SCC(=O)N2CCN(c3ccc(F)cc3)CC2)cc1 -7.83%
Cc1nc(Nc2ccccc2C)c2cnn(C)c2n1 2.43%
COc1ccc(NC(=O)/C(N=Nc2cccc(S(=O)(=O)Nc3ccc(SC(F)F)cc3)c2)=C(\C)O)cc1 -4.11%
O=C1CC[C@@H]2CC3(C[C@@H]4CCN1[C@H]24)Nc1cc([N+](=O)[O-])ccc1NC3=NC1CCCCC1 (some centres not stated) -5.47%
N#CC1=C(N)Oc2cc(N)ccc2C1c1ccccc1 (configuration not stated) 4.31%
CN(CCc1ccccc1)C(=O)c1cccc(NC(=O)Cc2cccc(NC(=O)C3CCCN(C(=O)C4CCC4)C3)c2)c1 (configuration not stated) -4.22%
COc1ccc(Nc2ccc3ccccc3c2)cc1 2.88%
COC1=NC2=NCCN2C(OC)=N1 -0.648%
